Bioassay records (PubChem)
ERa SRC1 inh – ERα–SRC-1 coactivator interaction inhibitors, primary screen, biochemical, TR-FRET, ERα LBD, estradiol-bound. hit rate 1.7% among 86,000. inhibition, % at 25.6 µM. TR-FRET ER-alpha LBD / SRC-1 peptide; in the data active = inhibition above about 50%
ERa SRC1 pot – enhancers of ERα–SRC-1 coactivator binding, primary screen, biochemical, TR-FRET, ERα LBD, low estradiol; Estrogen receptor (Homo sapiens), P03372; hit rate 1.3% among 86,000; coactivator binding (% of control), % at 25.6 µM; TR-FRET ERalpha-LBD/SRC-Cy5 coactivator binding, 2 h; 100 = basal binding, no effect; in the data active = activity above about 200%;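 also: binding measured in presence of low estradiol as agonist stimulus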
MT1-MMP txn act – MT1-MMP promoter reporter activation – cell-based, luciferase luminescence, primary screen. hit rate 0.16% among 86,000. AID 750, 2007. activation factor at 10 µM. HT1080 MT1-MMP promoter luciferase reporter, overnight; stronger effect = higher value;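 active = activation factor of at least 2 for MT1-MMP transcription at 10 µM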
ERb coact inh – inhibitors of ERβ-SRC1 coactivator interaction, primary screen, biochemical, TR-FRET, ERβ LBD, SRC-1 peptide; TR-FRET ER-beta LBD / SRC1-Cy5 peptide binding; receptor agonist-loaded with 1 µM estradiol; inhibition, % at 25.6 µM; hit rate 1.3% among 86,000; AID 633, 2007;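 active = compounds whose percent inhibition of the receptor-coactivator binding signal exceeds about 50% in the single-dose screen, limit read from the data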
DAT uptake mod – changed hDAT dopamine uptake under cocaine IC80, either direction, primary screen, cocaine antagonist project, cell-based, LLC-PK1 hDAT, [14C]-dopamine uptake, MLSMR; LLC-PK1 hDAT cells, [14C]-dopamine uptake with cocaine IC80; actives deviate in either direction; B-score at 10 µM; hit rate 1.3% among 110,000; AID 449768, 2010;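 active = Z score or B-score, a plate-position-corrected score, falls beyond the plate's 99.7% confidence bounds, in either direction; inactive = both scores lie inside the 99.7% bounds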
Target sequence (Q01959 whole entry, looked up): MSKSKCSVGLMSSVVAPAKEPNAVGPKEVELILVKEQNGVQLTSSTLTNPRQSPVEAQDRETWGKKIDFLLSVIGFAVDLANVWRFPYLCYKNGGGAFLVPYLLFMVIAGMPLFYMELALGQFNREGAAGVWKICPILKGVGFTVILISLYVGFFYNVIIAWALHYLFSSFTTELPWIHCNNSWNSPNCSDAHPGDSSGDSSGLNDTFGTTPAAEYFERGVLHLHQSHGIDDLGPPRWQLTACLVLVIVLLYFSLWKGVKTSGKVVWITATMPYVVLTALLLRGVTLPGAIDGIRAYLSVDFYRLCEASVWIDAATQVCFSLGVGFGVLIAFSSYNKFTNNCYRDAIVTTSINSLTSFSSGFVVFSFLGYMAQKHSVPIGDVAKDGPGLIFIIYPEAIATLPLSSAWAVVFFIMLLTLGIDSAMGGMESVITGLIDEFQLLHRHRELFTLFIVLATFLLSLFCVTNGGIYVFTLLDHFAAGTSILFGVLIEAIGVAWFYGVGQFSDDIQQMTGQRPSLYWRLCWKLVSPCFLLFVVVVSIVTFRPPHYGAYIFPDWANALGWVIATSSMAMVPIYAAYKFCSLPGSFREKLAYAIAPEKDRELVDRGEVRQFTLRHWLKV
Of the large screens only hits and unclear results are named; the others gave an inactive call; [ ] = another dose, or the depositor's remark. A selection: hits, their analogues and other compounds. The true share with any hit is near 3.8%.

CC(=O)Nc1ccc(-c2nc3c(C)cccc3[nH]2)cc1	DAT uptake mod -8.1
CCCCNC(=S)NNC(=O)c1ccco1	none
CCCNC(=O)C1(CC2CC(c3ccccc3)=NO2)CCN(C(=O)Cc2ccc(F)cc2)CC1 (stereo not drawn)	none (no result: ERa SRC1 inh, ERa SRC1 pot, MT1-MMP txn act, ERb coact inh)
COc1cccc(-c2[nH]nc3c2C(c2ccoc2)C(C#N)=C(N)O3)c1 (stereo not drawn)	ERb coact inh 58
COc1ccc(C(C)=O)c2c(O)cccc12	none
CS/C(=N\S(=O)(=O)c1ccc(Cl)cc1)c1ccccc1	none (no result: ERa SRC1 inh, ERa SRC1 pot, MT1-MMP txn act, ERb coact inh)
Cc1ccccc1Nc1nc(N)nc(CSc2nnnn2-c2ccccc2)n1	none
Cc1ccc(C(=O)CSC2=C(C#N)C(c3ccco3)C3=C(CC(C)(C)CC3=O)N2)cc1 (stereo not drawn)	ERa SRC1 pot 200 (no result: MT1-MMP txn act)
N#Cc1ccsc1NC(=O)CSc1ncnc2ccccc12	ERa SRC1 inh 90.6[fluorescence artefact?], ERb coact inh 61.3
C#CCOCCOCCOCCNc1nc(N2CCN(C(=O)[C@H](CCC(=O)O)n3cc(C(N)CC(C)C)nn3)CC2)nc(N2CCN(C(=O)[C@H](CCC(=O)O)n3cc(C(N)CC(C)C)nn3)CC2)n1 (stereo partly drawn)	none (no result: ERa SRC1 inh, ERa SRC1 pot, MT1-MMP txn act, ERb coact inh)
COc1ccc2[nH]c(C)c(C(=O)CN3CCOCC3)c2c1	DAT uptake mod -2.97
COc1ccc(CCNC(=O)C/C(C)=N/NC(=O)c2ccc(N)cc2)cc1OC	DAT uptake mod -3.07 (no result: ERa SRC1 inh, ERa SRC1 pot, MT1-MMP txn act, ERb coact inh)
CSc1cc(-c2ccc(Cl)cc2)n(Cc2ccccc2)c(=O)c1C#N	ERa SRC1 inh 54[fluorescence artefact?]
COc1ccc(C2=NOC(C)(c3nnc(-c4ccccc4)o3)C2)cc1 (stereo not drawn)	none (no result: ERa SRC1 inh, ERa SRC1 pot, MT1-MMP txn act, ERb coact inh)
CCOC(=O)C[n+]1c(C)ccc2c1CCC2	none
Cc1ccc(C2=CC(c3ccc(C)cc3)n3ncnc3N2)cc1 (stereo not drawn)	none (no result: ERa SRC1 inh, ERa SRC1 pot, MT1-MMP txn act, ERb coact inh)
CC1CC(C)CN(CCCNC(=O)Cc2c(C(=O)O)n(C)c3ccccc23)C1 (stereo not drawn)	none (no result: DAT uptake mod)
Cc1ccc(C)c(C(=O)c2c(C)nc3sccn23)c1	none
NC1=NC[C@@H](Cc2ccc(O)cc2)N1CCC12CC3CC(CC(C3)C1)C2	none (no result: ERa SRC1 inh, ERa SRC1 pot, MT1-MMP txn act, ERb coact inh)
Cc1ccccc1NC(=O)Cn1nnc(-c2ccc(N3CCOCC3)cc2)n1	none
CCCn1c(N)c(C(=O)CSc2nnnn2-c2ccc(O)cc2)c(=O)n(C)c1=O	none
COC(=O)[C@@]1(Cc2ccc(F)cc2)[C@H]2c3cc(C(=O)N4CCCC4)n(Cc4ccc(C)o4)c3C[C@H]2CN1C(=O)c1ccccc1	none (no result: ERa SRC1 inh, ERa SRC1 pot, ERb coact inh, DAT uptake mod)
CCOC(=O)n1cc(-c2cnc(CNC(=O)C(C)(c3ccccc3)c3ccccc3)o2)c2ccccc21	none (no result: ERa SRC1 inh, ERa SRC1 pot, ERb coact inh)
CC1(c2cc(C(F)(F)F)n3nc(C(=O)O)cc3n2)CC1	none
Cc1ccc(-c2nc3ccccc3o2)cc1NC(=O)c1ccc2c(c1)OCO2	ERa SRC1 pot 265.8
Cc1cc(-c2cc(-c3ccc(Cl)cc3)nc(N)c2C#N)co1	ERa SRC1 inh 51[fluorescence artefact?] (no result: DAT uptake mod)
CCc1nn2c(=O)cc(CSc3nc4sc5c(c4c(=O)n3C)CCCC5)nc2s1	ERb coact inh 53[fluorescence artefact?] (no result: DAT uptake mod)
O=C1OC(Nc2ccc3c(c2)OCO3)c2ccccc21 (stereo not drawn)	ERb coact inh 52
N#CC1=C(N)n2c(s/c(=C\c3ccco3)c2=O)=C(C#N)C1c1ccco1 (stereo not drawn)	ERa SRC1 inh 75.5[fluorescence artefact?], ERb coact inh 66.7[fluorescence artefact?]
Cc1ccc(-c2ccc(/C=N/N3C(=O)C4C5C=CC(CC5)C4C3=O)o2)c([N+](=O)[O-])c1 (stereo not drawn)	none
COc1cccc(C(=O)NC(C)C(c2cccs2)N2CCN(C)CC2)c1 (stereo not drawn)	ERb coact inh 67.0[fluorescence artefact?]
COC(=O)C1=C(C(=O)OC)[C@@H]2N(C)c3ccccc3[C@@]23C[C@@H](CO)N(C(=O)NCCBr)C3=N1	none (no result: ERa SRC1 inh, ERa SRC1 pot, MT1-MMP txn act, ERb coact inh)
COc1ccccc1-c1cc(C(=O)NCCc2ccccc2)no1	none
COc1ccc(Oc2ncnc3c2oc2ccc(Br)cc23)cc1	ERa SRC1 pot 416, DAT uptake mod -7.4
CC1CCN(C(=O)c2cc(F)c(F)cc2Cl)CC1	none
Cc1cc(F)ccc1NCc1ccncc1	none
Cc1cc2n(n1)C(c1ccc3c(c1)OCO3)Nc1c(C)cccc1-2 (stereo not drawn)	DAT uptake mod 3.5
Cc1nn(CC(=O)NC(C)c2ccccc2)c(=O)c2ccccc12 (stereo not drawn)	none
Nc1nc(CN2CCN(c3ccc(F)cc3)CC2)nc(N2CCCc3ccccc32)n1	DAT uptake mod -2.65
Cc1cccc(N(CC(=O)NC2CCCCC2)C(=O)CCCC(=O)Nc2ccccn2)c1	DAT uptake mod 2.2
Nc1nonc1C(=O)NCCNS(=O)(=O)c1ccc(Br)cc1	none (no result: ERa SRC1 inh, ERa SRC1 pot, MT1-MMP txn act, ERb coact inh)
Cc1[nH]n(-c2ccccc2)c(=O)c1C(c1ccc(O)c([N+](=O)[O-])c1)c1c(C)[nH]n(-c2ccccc2)c1=O	none (no result: ERa SRC1 inh, ERa SRC1 pot, MT1-MMP txn act, ERb coact inh)
Cc1c(C(=O)Nc2ccc(-n3cnnn3)cc2)oc2ccccc12	ERa SRC1 inh 76[fluorescence artefact?], ERb coact inh 65[fluorescence artefact?]
COc1ccc(CCNC(=O)c2cc(-c3ccccc3OC)on2)cc1OC	ERa SRC1 pot 235.7[fluorescence artefact?]
CCn1nc(C(=O)OC(C(=O)c2c[nH]c3ccccc23)c2ccccc2)c2ccccc2c1=O (stereo not drawn)	none (no result: ERa SRC1 inh, ERa SRC1 pot, MT1-MMP txn act, ERb coact inh)
CC1(C)CC(=O)C2=C(C1)NC(SCC(=O)Nc1ccccc1)=C(C#N)C2c1ccco1 (stereo not drawn)	none
COc1cccc(C(=O)NC2CC3CCCC(C2)N3CC(=O)Nc2ccccc2)c1 (stereo not drawn)	ERa SRC1 inh 97[fluorescence artefact?], ERb coact inh 99[fluorescence artefact?]
CCN(CC)S(=O)(=O)c1ccc(N(C)Cc2cccnc2)nc1	none
O=S(=O)(c1ccccc1)c1nc(-c2ccccc2Cl)oc1NCCN1CCOCC1	none
